Source: PubChem
Rows were chosen to be rich in hits. Some 2% of all compounds tested hit in one or more screens of this group.
sPLA2-III inh: human group III sPLA2 inhibitors, primary screen, biochemical, QFRET, BODIPY PC-A2 liposome substrate. Group 3 secretory phospholipase A2 (Homo sapiens), Q9NZ20. QFRET BODIPY PC-A2 liposome hydrolysis, fluorescence. inhibition, % at 12.2 µM. actives 0.56% (n = 370,000);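 active = inhibition above mean plus 3 SD of compounds lying within the high and low control bounds, cut at about 19% in these data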
Neddyl block: inhibitors of cullin neddylation, primary screen, biochemical, TR-FRET, uHTS, NAE and Ubc12; inhibition, % at 25 µM; NEDD8-conjugating enzyme Ubc12 (Homo sapiens) + NEDD8-activating enzyme E1 regulatory …; actives 0.58% (n = 360,000); in the data active = inhibition above about 36%
ARNT-TACC3 inh: disruptors of ARNT/TACC3 protein interaction, primary screen, biochemical, AlphaScreen, single concentration; AlphaScreen His-ARNT PAS-B/GST-TACC3 binding, luminescence; TACC3 fragment carries E629A point mutation; inhibition, % at 9.99 µM; actives 0.66% (n = 390,000); Transforming acidic coiled-coil-containing protein 3 (Homo sapiens), Q9Y6A5;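 active = mean inhibition of replicates at least 50% and at least half of replicates each reaching 50%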
NadD block: inhibitors of S. aureus NadD, primary screen, biochemical, colorimetric, uHTS | inhibition, % at 20 µM | purified NadD enzyme, colorimetric absorbance read-out | actives 0.78% (n = 360,000) | Nicotinate-nucleotide adenylyltransferase NadD (Staphylococcus aureus N315); in the data active = inhibition above about 26%
DAGLB inhibitor: DAGLB lipase inhibitors, primary screen, biochemical, fluorescence, HTS; inhibition, % at 5.17 µM; Diacylglycerol lipase-beta (Homo sapiens), Q8NCG7; actives 0.059% (n = 340,000); HEK293T DAGLB membrane lysate, EnzChek fluorogenic substrate; in the data active = inhibition above about 34%
Target sequence (Q8NCG7 whole entry, looked up): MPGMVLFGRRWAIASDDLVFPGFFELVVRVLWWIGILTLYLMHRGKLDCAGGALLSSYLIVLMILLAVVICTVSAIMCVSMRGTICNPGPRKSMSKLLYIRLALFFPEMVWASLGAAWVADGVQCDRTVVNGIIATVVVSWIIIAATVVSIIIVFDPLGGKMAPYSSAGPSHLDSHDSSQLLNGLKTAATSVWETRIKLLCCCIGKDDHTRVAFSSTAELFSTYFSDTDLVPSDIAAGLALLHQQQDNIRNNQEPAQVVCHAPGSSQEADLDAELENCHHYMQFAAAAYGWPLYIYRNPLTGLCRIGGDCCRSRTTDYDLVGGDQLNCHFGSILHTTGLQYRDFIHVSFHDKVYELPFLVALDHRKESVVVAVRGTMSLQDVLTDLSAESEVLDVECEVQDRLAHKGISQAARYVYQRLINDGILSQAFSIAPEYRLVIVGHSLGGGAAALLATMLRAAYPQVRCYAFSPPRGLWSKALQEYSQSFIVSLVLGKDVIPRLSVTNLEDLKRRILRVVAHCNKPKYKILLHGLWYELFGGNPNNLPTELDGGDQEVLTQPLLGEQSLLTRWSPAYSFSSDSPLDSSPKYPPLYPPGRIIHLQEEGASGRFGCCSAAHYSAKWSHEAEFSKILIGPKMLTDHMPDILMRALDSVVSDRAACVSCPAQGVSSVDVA
Neddyl inh conf: blockade of NEDD8 conjugation to cullin – biochemical, TR-FRET, single concentration, confirmation; calls only at 25 µM; AID 652217, 2013; shares compounds with Neddyl block; TR-FRET cullin neddylation biochemical assay; actives 13% (n = 1,800); in the data active = inhibition above about 40%;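 note: neddylation substrate is the cullin 1 ring ligase complex with SKP2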
Large screens that a line does not name were inactive (follow-up assays come after a bar, where shown).

Oc1ccc(N=Nc2ccc3c(c2)OCCO3)c2ncccc12	NadD block 27.2
O=S(=O)(NC1CCN(Cc2ccc(OCCO)cc2)CC1)c1cc(C(F)(F)F)ccc1Cl	none (no result: sPLA2-III inh, Neddyl block, NadD block, DAGLB inhibitor)
COc1ccc(C(=O)N/N=C/c2sc(N3CCOCC3)nc2-c2ccccc2)cc1OC	Neddyl block 45 | Neddyl inh conf inactive
COc1ccc2c(c1)OC[C@H]1[C@H]2N2C(=O)c3ccc(F)cc3NC(=O)[C@@]2(C)[C@H]1c1ccccc1	sPLA2-III inh 38.2
CC(C)(C)c1ccc(OCCCC(=O)NNC(=O)c2ccccc2O)cc1	none
Cc1noc(C)c1NC(=O)N(C)C[C@H]1OCCCC[C@H](C)Oc2ccc(NC(=O)NC(C)C)cc2C(=O)N([C@@H](C)CO)C[C@@H]1C	none (no result: sPLA2-III inh, Neddyl block, NadD block, DAGLB inhibitor)
N#Cc1nc(-c2ccco2)oc1NCCN1CCOCC1	Neddyl block 39 | Neddyl inh conf inactive
O=C(O)c1[nH]c2ccccc2c1C(c1ccccc1)c1c(C(=O)O)[nH]c2ccccc12	none
COc1ccc(NC(=O)N(C)C[C@@H]2Oc3ccc(NC(=O)C4CC4)cc3CC(=O)N([C@@H](C)CO)C[C@H]2C)cc1	none (no result: sPLA2-III inh, Neddyl block, NadD block, DAGLB inhibitor)
COC(=O)c1cccc(NS(=O)(=O)c2cccs2)c1C	none
COc1cc(OC)cc(C2=Cc3ccc(OC)cc3C(CC(C)=O)N2c2ccc(-c3cncnc3)cc2)c1 (configuration not stated)	none (not shown: Neddyl block, ARNT-TACC3 inh, DAGLB inhibitor)
C[C@@H]1CN([C@H](C)CO)C(=O)Cc2cc(NC(=O)Cn3cnnn3)ccc2O[C@H]1CN(C)Cc1ccc(-c2ccccc2)cc1	none (no result: sPLA2-III inh, Neddyl block, NadD block, DAGLB inhibitor)
O=C1c2ccccc2C(=O)c2cc(N3CCCCC3)ccc21	none
Cc1nc(C(=O)NCCCO)cc2c1[nH]c1ccccc12	Neddyl block 44 | Neddyl inh conf inactive
COCCn1cc(C(=O)N2CCCC(C)C2)c2c3ccccc3n(C)c2c1=O (configuration not stated)	Neddyl block 42 | Neddyl inh conf inactive
C[C@@H]1CCCCO[C@H](CN(C)C(=O)c2ccccc2)[C@@H](C)CN([C@@H](C)CO)C(=O)c2cc(N(C)C)ccc2O1	none (no result: sPLA2-III inh, Neddyl block, NadD block, DAGLB inhibitor)
CCC(=O)Nc1ccc2c(c1)C(=O)N(C)C[C@@H](OC)[C@@H](C)CN(CC1CC1)[C@H](C)CO2	none (no result: sPLA2-III inh, Neddyl block, NadD block, DAGLB inhibitor)
C[C@H]1CN([C@@H](C)CO)S(=O)(=O)c2ccc(-c3ccc(F)cc3)cc2O[C@@H]1CN(C)C(=O)C1CCCCC1	none (no result: sPLA2-III inh, Neddyl block, NadD block, DAGLB inhibitor)
CC(=O)OCCNc1cc(N2CCN(C)CC2)c2noc3c2c1C(=O)c1ccccc1-3	ARNT-TACC3 inh 49
CCOc1ccc(-c2ccc(/C=C3/C(=N)N4C(C)=CSC4=NC3=O)o2)c([N+](=O)[O-])c1	NadD block 32.3
CC1Cc2ccccc2N1C(=O)c1cc2c(=O)n3ccccc3nc2n1C (configuration not stated)	Neddyl block 48 | Neddyl inh conf active
CN(C)c1ccc(NC(=S)c2ccccn2)cc1	none
CCCNC(=O)C[C@@H]1CC[C@H]2[C@@H](COC[C@H](O)CN2Cc2ccc(Cl)c(Cl)c2)O1	none (no result: sPLA2-III inh, Neddyl block, NadD block, DAGLB inhibitor)
C[C@H]1CN([C@@H](C)CO)C(=O)c2cc(-c3cccc(C#N)c3)cnc2O[C@@H]1CN(C)C(=O)c1cnccn1	none (no result: sPLA2-III inh, Neddyl block, NadD block, DAGLB inhibitor)
Cc1ccc(N=c2oc3cc(O)ccc3cc2C(N)=O)cc1	Neddyl block 48.0
C[C@@H]1CN([C@H](C)CO)C(=O)Cc2cc(NS(=O)(=O)c3ccc(F)cc3)ccc2O[C@H]1CN(C)S(=O)(=O)c1ccc(F)cc1	none (no result: sPLA2-III inh, Neddyl block, NadD block, DAGLB inhibitor)
CCOc1cc(S(=O)(=O)NCc2ccc(OC)cc2)c(OCC)cc1-n1cnnn1	none
O=C(CCn1cnc2ccccc21)N/N=C/c1ccccc1O	Neddyl block 41 | Neddyl inh conf inactive
O=C(Nc1ccc2oc(-c3ccccc3Cl)nc2c1)c1cncc(Br)c1	none (not shown: Neddyl block)
CC(=O)c1ccc(NC(=O)CN2c3cccc4cccc(c34)S2(=O)=O)cc1	Neddyl block 48 | Neddyl inh conf inactive
O=C(NC1CCCCC1)N[C@H]1CC[C@H](CC(=O)N2CCOCC2)O[C@H]1CO	none (no result: sPLA2-III inh, Neddyl block, NadD block, DAGLB inhibitor)
